Records with an inconclusive call do not appear. Active and inactive are the calls of the source. Calls come from the whole dose curve; as a rule, active = well fitted activation curve with a large enough effect; inconclusive = small, poorly fitted or top-dose-only effect; inactive = no such curve, though single readings can be large or run the other way.
Test: qHTS Assay for Rab9 Promoter Activators: Initial hit validation from the primary screen
Conditions: Huh7 Rab9 promoter luciferase reporter, 24 h; series mostly up to 46.1 µM
From the text: NIH Chemical Genomics Center [NCGC] NIH Molecular Libraries Probe Production centers Network [MLPCN] MLPCN Grant: MH089537-01 Assay Submitter (PI): Yiannis A. Ioannou NCGC Assay Overview: Niemann Pick Type C (NPC) is a rare neurodegenerative lipidosis that is characterized by lipid storage in the endosomal/lysosomal system. Treatment modalities for this devastating disease are currently non-existent due to the severe obstacles associated with accessing the central nervous system with proteins or genes (Ioannou, 2000). We have developed a new paradigm, termed "Orphan Receptor Bypass Therapy" (ORByT), to address these disorders. This paradigm posits the existence of endogenous "suppressor" proteins whose expression can dramatically improve LSD pathogenesis. The goal is the identification/discovery of small chemical compounds that can modulate the expression of these proteins and provide a new treatment modality for these devastating disorders. One such protein whose overexpression reverses aspects of the NPC phenotype is Rab9. We have developed and optimized a cell based luciferase reporter assay in 1536 well format for the identification of up-regulators of the Rab9 promoter. This assay presents data on the validation of hits from the primary screen.
The Rab9 promoter is cloned in front of the luciferase reporter gene, therefore […] promoter activation results in luciferase expression. Frozen stock of the Rab9 promoter transfected Huh7 cells were obtained from the laboratory of Dr. Yiannis Ioannou (The Mount Sinai School of Medicine, New York, NY). Cells were propagated and maintained at NCGC in medium containing RPMI-1640 supplemented with 10% FBS, 2mM L-glutamine, and 50ug/ml penicillin/streptomycin. Cells were harvested in and plated for assays in OP-MEM I reduced-serum medium supplemented with 10% FBS. The Amplite luciferase reporter gene assay kit was purchased from ABD Bioquest and prepared/stored according to manufacturers recommendations. qHTS Assay Setup: 1.Dispensed 5ul of Huh7 cells stably expressing Rab9-luciferase at a density of 1500 cells per well 1536-well plates. 2.Incubate cells at 37C, 5% CO2, and 95% humidity for 2 hours. 3.Transferred 23nl per well of compound in DMSO solution. 4.Incubated at 37C, 5% CO2, and 95% humidity for 24 hours. 5.Dispensed 3ul per well of Amplite reagent(ABD Bioquest) per well. 6.Incubate at ambient for 10 minutes. 7.Read using the luminescence protocol on the ViewLux plate reader (Perkin Elmer).

**Q.** Which outcome does the source give for `COc1ccc(C(CC(=O)N2CCC3(CC2)OCCO3)NS(=O)(=O)c2ccc(F)cc2)cc1` (stereo unspecified) here?
**A.** inactive

**Q.** Which outcome does the source give for `CN1CCc2cc3c(c4c2C1Cc1ccccc1-4)OCO3` (stereo unspecified) here?
**A.** inactive

**Q.** For `Cc1cccn2c(NCC3CCCO3)c(C(C)C)nc12` (stereo unspecified), which outcome is on record?
**A.** inactive

**Q.** For `CCC(=NCc1cccnc1)c1c(O)n(-c2ccccc2)c(=O)[nH]c1=O`, which outcome is on record?
**A.** inactive

**Q.** For `O=C1c2ccccc2C(=O)N1Cc1nc2ccccc2c(=O)n1-c1cccnc1`, which outcome is on record?
**A.** inactive

**Q.** Which outcome does the source give for `COc1cccc(CCNCc2ccc(SC)cc2)c1` here?
**A.** inactive

From PubChem BioAssay AID493200 (National Center for Advancing Translational Sciences (NCATS), 2011)
